Calls of active or inactive are those of the source. The rule behind the calls is not given here.
Experiment: BioD-coupled fluorescence displacement counter-assay – biochemical, dry powder samples, counter-screen, dose response (AID 743363)
Settings: FL-DTB/streptavidin fluorescence displacement counter-screen; series mostly up to 10 µM

Row | Structure (SMILES) | outcome
1 | CN1c2ccc(-c3ccc(F)cc3)cc2[C@H]2[C@H](CCN2C(=O)Nc2ccc(F)cc2)[C@H]1CO | inactive
2 | CC(C)NC(=O)N1CC[C@@H]2[C@@H](CO)N(C)c3ccc(-c4ccc(F)cc4)cc3[C@@H]21 | inactive
3 | CNC(=O)c1ccc(N2CCN(C(=O)c3ccc4c(c3)OCO4)CC2)cc1 | inactive
4 | CC(=O)c1ccc(N2CCN(S(=O)(=O)c3ccc4c(c3)OCO4)CC2)cc1 | inactive
5 | COC(=O)CCCCCCC(=O)N1CC[C@@H]2[C@@H](CO)N(C)c3ccc(-c4cccc(F)c4)cc3[C@@H]21 | inactive
6 | CN1c2ccc(-c3cccc(F)c3)cc2[C@H]2[C@H](CCN2C(=O)CCCCCCC(=O)O)[C@H]1CO | inactive
7 | COc1cc2c(cc1C(=O)N1CCN(c3ccc(C(C)=O)cc3)CC1)OCO2 | inactive
8 | COc1cccc(NC(=O)N2CC[C@@H]3[C@@H](CO)N(C)c4ccc(-c5cccc(F)c5)cc4[C@@H]32)c1 | inactive
9 | CC(=O)c1ccc(N2CCN(C(=O)c3ccc4c(c3)OC(C)(C)O4)CC2)cc1 | inactive
10 | CC(=O)c1ccc(N2CCN(C(=O)c3ccccc3F)CC2)cc1 | inactive
11 | CN1c2ccc(-c3cccc(F)c3)cc2[C@H]2[C@H](CCN2C(=O)Nc2ccccc2F)[C@H]1CO | inactive
12 | CC(=O)c1ccc(N2CCN(C(=O)c3cc4c(cc3Cl)OCO4)CC2)cc1 | inactive
13 | CC(=O)c1ccc(N2CC3CC2CN3C(=O)c2ccc3c(c2)OCO3)cc1 (stereo not given) | inactive
14 | CC(=O)c1ccc(N2CCN(C(=O)c3cccc4c3OCO4)CC2)cc1 | inactive
15 | CC(=O)c1ccc(N2CCCN(C(=O)c3ccc4c(c3)OCO4)CC2)cc1 | inactive
16 | CN1c2ccc(-c3cccc(F)c3)cc2[C@H]2[C@H](CCN2C(=O)c2ccc3c(c2)OCO3)[C@@H]1CO | inactive
17 | CN(C)S(=O)(=O)c1ccc(N2CCN(C(=O)c3ccc4c(c3)OCO4)CC2)cc1 | inactive
18 | CC(=O)c1ccc(N2CCN(C(=O)c3ccc(Cl)c(Cl)c3)CC2)cc1 | inactive
19 | N#Cc1ccc(N2CCN(C(=O)c3ccc4c(c3)OCO4)CC2)cc1 | inactive
20 | CNS(=O)(=O)c1ccc(N2CCN(C(=O)c3ccc4c(c3)OCO4)CC2)cc1 | inactive
21 | CC(C)NC(=O)N1CC[C@@H]2[C@@H](CO)N(C)c3ccc(-c4cccc(F)c4)cc3[C@@H]21 | inactive
22 | CCCNC(=O)N1CC[C@@H]2[C@@H](CO)N(C)c3ccc(-c4ccc(F)cc4)cc3[C@@H]21 | inactive
23 | CN1c2ccc(-c3cccc(F)c3)cc2[C@H]2[C@H](CCN2C(=O)CCCCCCN)[C@H]1CO | inactive
24 | CC(=O)c1ccc(N2CCN(C(=O)c3ccccc3Cl)CC2)cc1 | inactive
25 | CN1c2ccc(-c3ccc(F)cc3)cc2[C@H]2[C@H](CCN2C(=O)Nc2cc(F)ccc2F)[C@H]1CO | inactive
26 | CS(=O)(=O)c1ccc(N2CCN(C(=O)c3ccc4c(c3)OCO4)CC2)cc1 | inactive
27 | CC(=O)c1ccc(N2CCN(C(=O)c3cc4c(cn3)OCO4)CC2)cc1 | inactive
28 | CN1c2ccc(-c3cccc(F)c3)cc2[C@H]2[C@H](CCN2C(=O)Cc2ccccc2)[C@H]1CO | inactive
29 | CCCCCCCC(=O)N1CC[C@@H]2[C@@H](CO)N(C)c3ccc(-c4cccc(F)c4)cc3[C@@H]21 | inactive
30 | COc1ccccc1NC(=O)N1CC[C@@H]2[C@@H](CO)N(C)c3ccc(-c4ccc(F)cc4)cc3[C@@H]21 | inactive
